Compounds with a hit are over-represented: about 5.6% of the library has one in this group of screens.
H9c2 protect = protects H9c2 cardiomyocytes from peroxide injury. H2O2 injury protection, ATPLite, 2 h. protection from H2O2 cell death, % at 20 µM. hit rate 0.63% among 360,000. AID 588492;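 active = compounds giving at least 50% protection of heart cells from peroxide-induced death in the single-dose screen, raw or plate-pattern-corrected value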;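 also: 0% = DMSO wells with peroxide and 100% = DMSO wells without peroxide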
PfG6PD inh = PfG6PD (Plasmodium falciparum) enzyme inhibition; PfGluPho enzyme, NADPH resazurin-diaphorase fluorescence; inhibition, % at 20 µM; hit rate 0.78% among 350,000;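 active = inhibition reaching at least a set limit at 20 µM in the primary screen, cut at about 59% in these data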;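 also: 0% = DMSO wells with substrate and 100% = DMSO wells lacking glucose-6-phosphate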
PHOSPHO1 block = PHOSPHO1 (human) inhibition; hit rate 1.1% among 290,000; recombinant PHOSPHO1, absorbance phosphatase assay; Q8TCT1; inhibition, % at 13.3 µM; in the data active = inhibition above about 60%
Target sequence (Q8TCT1 whole entry, looked up): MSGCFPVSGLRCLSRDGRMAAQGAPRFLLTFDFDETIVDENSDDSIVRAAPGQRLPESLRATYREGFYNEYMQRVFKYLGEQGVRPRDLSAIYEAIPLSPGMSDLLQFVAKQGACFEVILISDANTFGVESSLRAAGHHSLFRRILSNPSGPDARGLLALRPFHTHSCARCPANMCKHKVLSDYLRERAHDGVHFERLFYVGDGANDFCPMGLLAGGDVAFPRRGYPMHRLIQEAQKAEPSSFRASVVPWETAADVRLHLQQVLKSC
M18AAP inhibitor = blocks P. falciparum M18 aspartyl aminopeptidase. hit rate 1.2% among 290,000. inhibition, % at 7.35 µM. recombinant PfM18AAP, H-Glu-NHMec fluorogenic cleavage;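 active = inhibition above the campaign mean inhibition over all tested compounds plus 3 SD, cut at about 28% in these data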;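 also: 0% = plate median of test compound wells and 100% = 2 mM ZnCl2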
ALR inh = human ALR oxidase inhibition via reduced H2O2; purified ALR, DTT oxidation, H2O2 HRP-luminol luminescence; inhibition, % (concentration not given with the values); hit rate 3.8% among 290,000; AID 485317;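 active = mean replicate inhibition above about 79%, with every replicate also reaching it, limit read from the data; inconclusive = only one of the two criteria met; inactive = mean below limit and not every replicate reaching it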
Target sequence (P55789 whole entry, looked up): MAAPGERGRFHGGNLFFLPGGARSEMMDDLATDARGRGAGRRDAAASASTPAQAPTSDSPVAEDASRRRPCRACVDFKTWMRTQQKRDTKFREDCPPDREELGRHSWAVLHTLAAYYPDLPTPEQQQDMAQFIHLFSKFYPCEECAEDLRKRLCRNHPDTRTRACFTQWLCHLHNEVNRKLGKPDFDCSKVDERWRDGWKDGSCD
Numbers without * were called inactive; ? = inconclusive; . = not tested or not shown.

SMILES	H9c2 protect	PfG6PD inh	PHOSPHO1 block	M18AAP inhibitor	ALR inh
COCCNC(=O)c1c(CS(=O)(=O)c2ccccc2)noc1C(=O)NCc1ccccc1	6.5	-4.6	.	.	-9.6
CC(C)(C)S(=O)N1Cc2cn(Cc3ccccc3)c(=O)cc2[C@@H]1CCO (stereo partly specified)	-3.0	-22.8	.	.	.
O=C(Nc1ccccc1)Nc1ccncc1	-10.6	-6.2	34.1	-4.5	-12.9
O=C(NNC(=S)NC(=O)c1ccccc1)c1ccc([N+](=O)[O-])cc1	29.7	-13.4	-75.7	-8.4	99.0*
O=C(C1CC1c1ccccc1)N1CCOCC1 (stereo unspecified)	-1.4	-10.3	0.7	-1.3	98.4*
CCOC(=O)C(=O)N(C)c1c(CC)nc2c(OCc3ccccc3OC)cccn12	6.5	.	.	.	.
Cc1cccc(N2CCN(C(=O)c3ccc4c(c3)OCCO4)CC2C)c1 (stereo unspecified)	0.8	3.5	24.9	-8.5	24.1
CCC1CCCCN1S(=O)(=O)c1ccc(NC(=O)c2nc(S(C)(=O)=O)ncc2Cl)cc1 (stereo unspecified)	-18.9	25.0	2.1	-94.4	77.1*
Cc1ccc(C(C)C)c2c1C(c1ccc3c(c1)OCO3)CC(=O)O2 (stereo unspecified)	-15.0	-10.4	.	.	.
C[C@@H]1CN([C@@H](C)CO)C(=O)CCCn2nncc2CO[C@@H]1CN(C)S(=O)(=O)c1ccccc1	0.1	-19.2	.	.	.
COc1ccc(CSc2nc(O)cc(=O)n2CC(C)C)cc1F	0.5	-10.3	23.0	0.1	98.6*
COc1ccc(NC(=O)c2sc3nc(N4CCOCC4)c4c(c3c2N)CCCC4)cc1	4.9	21.1	.	.	.
CCN(CC)c1ccc(CNc2ccc3c(c2)ncn3CC)cc1	.	19.0	-25.3	14.6	98.5*
COc1ccc(C2NC(=O)C(C#N)=C(S)N2c2ccccc2)cc1OC (stereo unspecified)	-4.9	-5.2	35.3	0.9	93.7*
O=C(c1ccc(Cl)cc1)N1CCN(c2ccc(F)cc2)CC1	-7.5	-1.6	11.6	-5.9	15.4
Cc1cc(=O)[nH]c(N/N=C/c2ccc(F)cc2)n1	-5.1	3.5	15.0	8.5	15.4
COc1ccc(/C=N/NC(=O)c2c(C)nc3ccc(Br)cn23)cc1OC	14.3	-9.8	6.2	-2.6	-2.3
Cc1cccnc1NCc1ccc(O)c2ncccc12	33.3	5.3	77.7*	-1.5	1.8
C=CCn1c(CCC(O)COCCCCC)n[nH]c1=S (stereo unspecified)	-4.2	27.6	6.2	6.9	96.0*
CCCCCSc1nnc(-c2cc(Br)ccc2N)c(=O)[nH]1	-1.2	-44.6	95.3*	9.1	.
FC(F)(F)c1cnc(Sc2nnc(-c3cccs3)n2CC2CCCO2)c(Cl)c1 (stereo unspecified)	-2.0	9.0	3.2	4.3	0.6
Cc1ccc(S(=O)(=O)NCC(=O)NCC2CCCCC2)cc1C	0.6	15.3	18.4	5.9	97.4*
CC1(c2ccc(Cl)cc2)NC(=O)CS1 (stereo unspecified)	2.2	1.3	-3.4	-7.2	-1.6
Nc1ccc(NC(=O)Nc2ccc(N)cc2)cc1	-5.4	-3.9	16.2	-1.1	99.2*
CCOc1cccc(C(=O)Nc2nnc(-c3ccco3)s2)c1	-13.8	-28.2	76.1*	-5.5	.
SMILES	H9c2 protect	PfG6PD inh	PHOSPHO1 block	M18AAP inhibitor	ALR inh
CCn1c(SCc2nc3sc(C(=O)O)c(C)c3c(=O)[nH]2)nc2ccccc21	-2.4	-5.7	25.7	33.0*	97.5*
Cc1ccc(S(=O)(=O)NCc2ccc(C(=O)N3CCN(c4ccccc4)CC3)cc2)cc1	-1.5	-4.2	73.1*	6.9	6.4
NCCC(=O)N1c2ccccc2Sc2ccccc21	-0.7	-6.8	49.6	2.4	-2.7
COc1cccc(/C=C2/C(=O)NN(c3ccc(Br)cc3)C2=O)c1O	51.9*	54.0	29.1	8.4	-2.1
CCc1nc2ccc(C(=O)N3CCN(C(C)=O)CC3)cn2c1N(C=O)Cc1ccc(OC)cc1	-1.6	.	.	.	.
CCOC(=O)C1(C)C=C(Nc2ccc(O)cc2)C(=O)N1c1ccc(O)cc1 (stereo unspecified)	13.0	14.5	-2.2	33.7*	99.6*
Cc1ccc(C(=O)NC(=S)NNC(=O)c2ccccc2[N+](=O)[O-])cc1	34.7	47.2	7.4	22.9	98.7*
O=C(NC(=S)NNC(=O)c1ccccc1O)c1ccc([N+](=O)[O-])cc1	4.5	-27.4	14.1	30.1*	4.2
c1ccc(-c2cn3ccccc3n2)cc1	-13.2	6.5	.	.	.
Cc1cc(C(=O)NP(=O)(N2CCOCC2)N2CCOCC2)c(C)n1-c1ccc(N(C)C)cc1	-4.3	21.9	-1.8	23.2	93.4*
C=CC[C@@H](CC(=O)NCCO)C(=O)NCCOC(=O)[C@@H](CC=C)Cc1ccc(F)cc1	11.7	1.9	.	.	1.6
COC(=O)Cc1cc(=O)n2[nH]c(C)c(-c3ccccc3)c2n1	18.1	8.7	-1.4	-3.6	47.6

Bioassay records: PubChem BioAssay, several laboratories
